Molecules are shown by their SMILES. Unmarked numbers belong to inactive results. Records with an inconclusive call do not appear. The source made the active and inactive calls. Unless noted, calls follow the shape of the dose curve; as a rule, active = well fitted curve in either direction with a large enough effect (not every such curve was filed as active); inconclusive = small, poorly fitted or top-dose-only effect, or another doubt; inactive = flat fitted curve, though single readings scatter.

Experimental findings from PubChem BioAssay (NCATS) are described below.

The nature of assay [1]: AP1 Signaling Pathway (AID 357).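 Also: ME-180 reporter cells stimulated with EGF at its EC50 level; % is scaled to controls: 0 for no effect and ±100 for the full control effect.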 Conditions: ME-180 AP-1-bla reporter, EGF-induced, beta-lactamase ratio, 5 h; at 17.2 µM (top of the series) unless noted. In outline: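 Titration-series screen for positive or negative modulators of EC50 EGF-induced signaling in ME-180 cells carrying an AP-1-driven beta-lactamase reporter. After 5 hours at 37 degrees Celsius, CCF4 460nm/530nm emission ratio gave %Activity; AC50 values derived.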

Assay [2] can be described thus: NFAT Signaling Pathway (AID 444).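 Also: carbachol stimulus at about its EC50 of 1 µM final; % is scaled to controls: 0 for no effect and ±100 for the full control effect.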 The note with it: Jurkat NFAT-bla M1, carbachol, beta-lactamase ratio, 5 h; at 17.2 µM (top of the series) unless noted. In outline: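 Read-out: CCF4 FRET ratio (460 nm/530 nm) after 1 h RT dye loading, used for %activity and AC50 from titration series. Cells: Jurkat NFAT-β-lactamase/M1 line, treated with compound plus 1 uM carbachol for 5 h, 37 °C.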

Assay [3] concerns the target Glucocorticoid receptor (Homo sapiens) (UniProt P04150). The experiment in a line: GR-GFP Redistribution (AID 450;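 active = compounds whose dose series gives a full or clear partial fitted curve of increased nuclear translocation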; also: potency is read from the fitted curve at half-maximal effect).
Assay [4] shares this target. The experiment in a line: GR-EFC Redistribution (AID 451; calls by dose curve; also: potency is read from the fitted curve at half-maximal effect). The note with it: CHO-K1 GR-EFC translocation, beta-gal luminescence, 2 h. In outline:
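Translocation of GR-ED fusion to nuclear EA restores b-gal, read by luminescence after 1 h room-temperature detection. Engineered CHO-K1 biosensor cells, 1,000/well, exposed 2 h at 37 C to titrations up to 46 uM final.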

For assay [5], the target named is 3',5'-cyclic-AMP phosphodiesterase 4B (Homo sapiens) (UniProt Q07343). The experiment in a line: qHTS Assay for Inhibitors of PDE-IV (AID 607; active = well fitted activation curve with a large enough effect in the main read-out, with a control signal flat, not every such curve was filed as active; also: % of control where 0% means no effect). In a few lines: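 The readout is membrane depolarisation from a cAMP-sensing CNG channel, detected with a potential dye at ex 535/em 590. Cells were HEK293-derived (endogenous PDE-IV) at 1000 cells/well, titrated up to 22.9 uM final.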
(Quantitative high-throughput screening tests each substance at several concentrations.)

Assay [6] has as its target Guanine nucleotide-binding protein G(i) subunit alpha-1 (Homo sapiens) (UniProt P63096). Briefly: qHTS Assay for Inhibitors of RGS12 GoLoco Motif Activity (Green Fluorophore) (AID 879; active = well fitted curve in the direction sought with a large enough effect; an effect the other way counts as inactive or inconclusive;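 also: 0% = labeled peptide with Gαi1 and full inhibition = labeled peptide alone without protein; negative values mean loss of peptide binding seen as reduced polarization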). In outline:
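Fluorescence polarization assay: 50 nM Gαi1 with 10 nM FITC-labeled RGS12 GoLoco peptide in 10 mM Tris pH 7.5, 150 mM NaCl, 0.1 mM GDP, 0.05% NP40, 10 min at room temperature with compound.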

The target of assay [7] is Cytochrome P450 2C9 (Homo sapiens) (UniProt P11712). Briefly: qHTS Assay for Inhibitors and Substrates of Cytochrome P450 2C9 (AID 883; active = well fitted curve in the direction sought with a large enough effect; an effect the other way counts as inactive or inconclusive; also: % is scaled to controls: 0 for no effect and ±100 for the full control effect; nearly all actives have a fitted effect of over 60% in size). In outline: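 Inhibition of CYP2C9 is scored as loss of luminescence, with 57uM sulphaphenazole defining 100% inhibition. Substrate Luciferin-H is used at 100uM, equal to its KM; enzyme at 10nM in 25mM KPO4, 60 min at 37C with NADPH regeneration.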

In assay [8] the target is Cytochrome P450 3A4 (Homo sapiens) (UniProt P08684). Briefly: qHTS Assay for Activators of Cytochrome P450 3A4 (AID 885; active = well fitted curve in the direction sought with a large enough effect; an effect the other way counts as inactive or inconclusive; also: nearly all actives have a fitted effect of over 65% in size). In a few lines: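 Steps: enzyme/substrate mix dispensed; compound added, 10 min RT; NADPH regeneration solution added, 60 min RT; luciferin detection buffer stops reaction; 20 min later luminescence measured.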
Assay [9] is described as follows: qHTS Assay for Identification of Small Molecule Agonists for Thrombopoietin (TPO) Signaling Pathway (AID 917; active = well fitted curve in the direction sought with a large enough effect; an effect the other way counts as inactive or inconclusive; also: % is scaled to controls: 0 for no effect and ±100 for the full control effect). In outline: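 Murine Ba/F3 cells expressing human TPO receptor and GPIIb-promoter luciferase, IL-3-starved overnight, given compound plus TPO at 26 pM (EC50). After 24 h at 37 C, 5% CO2, luminescence read.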
The target in assay [10] is Muscarinic acetylcholine receptor M1 (Rattus norvegicus) (UniProt P08482). Briefly: qHTS Assay for Antagonists of Acetylcholine Muscarinic M1 Receptor: Kinetic Measurement of Intracellular Calcium Response (AID 943; active = well fitted curve in the direction sought with a large enough effect; an effect the other way counts as inactive or inconclusive; also: nearly all actives have a fitted effect of over 75% in size; also: potency is read from the fitted curve at half-maximal effect;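 as to activity change, negative = inhibition: Fluo-4 calcium signal as peak divided by basal fluorescence over 4 min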). In a few lines:
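Intracellular calcium flux, recorded with Fluo-4 in a kinetic plate reader, served as signal; the response to carbachol at EC80 (100 nM final) was taken as maximal over minimal fluorescence after a 10 min compound pre-incubation in rat M1-CHO cells.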

For assay [11], the target named is Pyruvate kinase (Leishmania mexicana) (UniProt Q27686). Briefly: qHTS Validation Assay for Inhibitors of Leishmania Mexicana Pyruvate Kinase (AID 945; active = well fitted curve in the direction sought with a large enough effect; an effect the other way counts as inactive or inconclusive;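 also: 0% = DMSO only neutral control wells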). In a few lines:
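Compounds are tested as eight-point concentration series. Reactions contain 0.2 nM LmPYK E451W, 0.5 mM PEP, 0.1 mM ADP, 7 mM MgCl2 and 50 mM KCl at pH 7.2, run 1 h at room temperature, then read by PKLight luminescence.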

The target in assay [12] is Pyruvate kinase PKM (Homo sapiens) (UniProt P14618). Briefly: qHTS Assay for Activators of Human Muscle Pyruvate Kinase (AID 954; active = well fitted curve in the direction sought with a large enough effect, not every such curve was filed as active;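 also: 0% = uninhibited enzyme and -100% = no enzyme or full thiadiazolimine inhibition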). In outline:
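Reaction: 0.1 nM purified PKM2 with 0.5 mM phosphoenolpyruvate and 0.1 mM ADP, room temperature, 1 h. Readout: luciferase-based ATP luminescence after stop reagent. Activators judged against a 0.3 nM enzyme column.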

In assay [13] the target is Alpha-galactosidase A (Homo sapiens) (UniProt P06280). The experiment in a line: Counterscreen for Glucocerebrosidase Inhibitors: qHTS Assay for Human alpha-Galactosidase at pH 4.5 (AID 992; active = well fitted curve in the direction sought with a large enough effect; an effect the other way counts as inactive or inconclusive; also: 0% is about no effect). In outline:
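Concentration-response curves (0.7 nM to 77 uM final) were modeled with the Hill equation to give AC50. Reactions: 2 nM enzyme, 80 uM fluorogenic alpha-galactoside, pH 4.5 citric acid buffer, 20 min, room temperature.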

In assay [14] the target is alpha-glucosidase (Oryza sativa, rice) (UniProt Q653V4). Briefly: Counterscreen for Glucocerebrosidase Inhibitors: qHTS Assay for Rice alpha-Glucosidase at pH 5.0 (AID 997; active = well fitted curve in the direction sought with a large enough effect; an effect the other way counts as inactive or inconclusive;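 also: 0% = full activity with enzyme and -100% = basal without enzyme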). In a few lines:
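Rice alpha-glucosidase (4 nM final) with 400 uM 4-methylumbelliferyl-alpha-D-glucopyranoside in citrate buffer pH 5.0, 20 min at room temperature, stopped at pH 10; fluorescence 365/440 nm, compounds 0.7 nM–77 uM, AC50 from Hill fits.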

A short description of assay [15]: Stat Signaling Pathway (AID 446).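 Also: ME-180 cervical cancer cells given 40 pM IL-6 alongside compound; SIE-controlled beta-lactamase reporter measured as 460/530 nm FRET emission ratio; % is scaled to controls: 0 for no effect and ±100 for the full control effect.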 The note with it: ME-180 SIE beta-lactamase reporter, IL-6 stimulated, 5 h; at 17.2 µM (top of the series) unless noted. In a few lines: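 Screening format detects activators and inhibitors alike: ME-180 SIE-bla cells stimulated at 40 pM IL-6 for 5 hrs with compound, then dual-emission beta-lactamase read at 405 nm excitation.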

In assay [16] the target is Mitogen-activated protein kinase 10 (Mus musculus) (UniProt Q61831). Briefly: JNK3 AlphaScreen Assay (AID 530). In outline:
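Room-temperature AlphaScreen kinase assay; pre-activated HepG2 lysate as JNK3 source, biotin-GST-cJun(1-79) substrate, 10 uM ATP, compound 15 min preincubation.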
For orientation: In Alpha technology, singlet oxygen from a donor bead excites a nearby acceptor bead.

Sequence of 3',5'-cyclic-AMP phosphodiesterase 4B (Homo sapiens) (Q07343 whole entry, looked up): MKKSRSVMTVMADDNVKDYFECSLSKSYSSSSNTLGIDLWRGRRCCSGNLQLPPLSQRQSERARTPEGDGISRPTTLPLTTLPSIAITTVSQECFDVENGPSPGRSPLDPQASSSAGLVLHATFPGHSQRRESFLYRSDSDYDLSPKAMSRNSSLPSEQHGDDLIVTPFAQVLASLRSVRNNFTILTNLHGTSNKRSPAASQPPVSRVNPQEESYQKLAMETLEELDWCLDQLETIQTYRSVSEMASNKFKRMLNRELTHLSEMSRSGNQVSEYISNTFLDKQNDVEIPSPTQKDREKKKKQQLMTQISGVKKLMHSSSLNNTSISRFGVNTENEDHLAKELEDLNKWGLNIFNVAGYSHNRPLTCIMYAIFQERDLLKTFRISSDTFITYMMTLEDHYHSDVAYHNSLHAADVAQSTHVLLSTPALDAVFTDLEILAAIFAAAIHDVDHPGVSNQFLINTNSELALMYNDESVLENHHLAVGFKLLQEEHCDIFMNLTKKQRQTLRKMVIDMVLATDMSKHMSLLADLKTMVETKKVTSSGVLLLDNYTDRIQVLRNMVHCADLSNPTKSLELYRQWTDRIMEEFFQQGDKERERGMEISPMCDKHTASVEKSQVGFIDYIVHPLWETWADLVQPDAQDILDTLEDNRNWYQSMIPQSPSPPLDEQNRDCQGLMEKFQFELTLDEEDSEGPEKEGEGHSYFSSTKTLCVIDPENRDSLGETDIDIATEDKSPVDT
Sequence of Glucocorticoid receptor (Homo sapiens) (P04150 whole entry, looked up): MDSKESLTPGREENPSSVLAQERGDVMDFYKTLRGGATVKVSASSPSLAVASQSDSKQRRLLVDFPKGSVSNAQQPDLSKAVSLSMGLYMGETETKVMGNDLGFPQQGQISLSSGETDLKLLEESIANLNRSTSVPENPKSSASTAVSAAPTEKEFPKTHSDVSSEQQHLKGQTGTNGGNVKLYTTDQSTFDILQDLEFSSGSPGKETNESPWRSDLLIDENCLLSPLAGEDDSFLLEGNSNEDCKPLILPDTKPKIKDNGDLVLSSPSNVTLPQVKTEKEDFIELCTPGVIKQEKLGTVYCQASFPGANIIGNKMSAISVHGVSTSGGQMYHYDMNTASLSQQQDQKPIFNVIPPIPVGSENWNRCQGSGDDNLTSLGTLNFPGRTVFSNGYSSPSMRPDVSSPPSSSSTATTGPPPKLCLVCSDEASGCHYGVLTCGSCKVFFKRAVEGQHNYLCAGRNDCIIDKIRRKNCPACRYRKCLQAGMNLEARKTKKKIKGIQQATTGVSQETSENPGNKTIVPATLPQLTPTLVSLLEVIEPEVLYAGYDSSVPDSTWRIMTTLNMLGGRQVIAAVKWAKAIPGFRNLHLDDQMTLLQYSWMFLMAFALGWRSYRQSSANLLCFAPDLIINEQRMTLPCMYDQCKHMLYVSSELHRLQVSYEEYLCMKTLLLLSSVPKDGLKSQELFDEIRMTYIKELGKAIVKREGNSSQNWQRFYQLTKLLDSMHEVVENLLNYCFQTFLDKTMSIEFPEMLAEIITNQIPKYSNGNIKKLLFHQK
Sequence of Alpha-galactosidase A (Homo sapiens) (P06280 whole entry, looked up): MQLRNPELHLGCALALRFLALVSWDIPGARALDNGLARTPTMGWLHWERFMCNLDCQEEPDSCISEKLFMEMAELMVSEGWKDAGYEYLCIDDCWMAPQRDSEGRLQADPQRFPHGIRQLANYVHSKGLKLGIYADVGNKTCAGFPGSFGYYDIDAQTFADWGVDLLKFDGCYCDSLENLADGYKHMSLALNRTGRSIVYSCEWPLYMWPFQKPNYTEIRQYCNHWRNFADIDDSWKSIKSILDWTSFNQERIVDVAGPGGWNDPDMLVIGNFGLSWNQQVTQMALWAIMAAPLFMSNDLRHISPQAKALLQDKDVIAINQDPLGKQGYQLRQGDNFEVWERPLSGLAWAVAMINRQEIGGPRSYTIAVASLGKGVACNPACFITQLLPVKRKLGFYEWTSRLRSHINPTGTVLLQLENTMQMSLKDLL
Sequence of Muscarinic acetylcholine receptor M1 (Rattus norvegicus) (P08482 whole entry, looked up): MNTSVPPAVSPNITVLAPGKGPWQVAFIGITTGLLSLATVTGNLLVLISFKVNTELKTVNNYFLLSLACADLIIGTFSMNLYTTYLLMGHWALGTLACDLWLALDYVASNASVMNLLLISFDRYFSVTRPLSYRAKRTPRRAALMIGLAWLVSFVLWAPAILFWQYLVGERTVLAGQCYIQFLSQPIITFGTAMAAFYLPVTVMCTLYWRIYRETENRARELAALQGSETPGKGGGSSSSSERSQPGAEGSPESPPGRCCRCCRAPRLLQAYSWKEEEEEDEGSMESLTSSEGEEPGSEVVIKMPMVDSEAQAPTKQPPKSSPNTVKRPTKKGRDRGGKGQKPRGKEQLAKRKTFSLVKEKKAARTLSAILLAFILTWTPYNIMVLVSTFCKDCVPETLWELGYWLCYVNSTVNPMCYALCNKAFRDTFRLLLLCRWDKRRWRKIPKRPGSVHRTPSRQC
Sequence of Guanine nucleotide-binding protein G(i) subunit alpha-1 (Homo sapiens) (P63096 whole entry, looked up): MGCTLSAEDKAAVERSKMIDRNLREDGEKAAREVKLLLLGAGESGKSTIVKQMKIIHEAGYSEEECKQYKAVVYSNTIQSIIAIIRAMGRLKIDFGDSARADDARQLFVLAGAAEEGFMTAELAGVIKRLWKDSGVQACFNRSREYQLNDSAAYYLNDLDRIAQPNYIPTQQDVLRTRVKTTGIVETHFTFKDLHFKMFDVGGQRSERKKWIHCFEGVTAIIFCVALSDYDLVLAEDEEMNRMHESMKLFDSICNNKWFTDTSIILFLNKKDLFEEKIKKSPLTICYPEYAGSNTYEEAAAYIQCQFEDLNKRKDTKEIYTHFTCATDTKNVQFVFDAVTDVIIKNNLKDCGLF
Sequence of Pyruvate kinase (Leishmania mexicana) (Q27686 2-499 E452W): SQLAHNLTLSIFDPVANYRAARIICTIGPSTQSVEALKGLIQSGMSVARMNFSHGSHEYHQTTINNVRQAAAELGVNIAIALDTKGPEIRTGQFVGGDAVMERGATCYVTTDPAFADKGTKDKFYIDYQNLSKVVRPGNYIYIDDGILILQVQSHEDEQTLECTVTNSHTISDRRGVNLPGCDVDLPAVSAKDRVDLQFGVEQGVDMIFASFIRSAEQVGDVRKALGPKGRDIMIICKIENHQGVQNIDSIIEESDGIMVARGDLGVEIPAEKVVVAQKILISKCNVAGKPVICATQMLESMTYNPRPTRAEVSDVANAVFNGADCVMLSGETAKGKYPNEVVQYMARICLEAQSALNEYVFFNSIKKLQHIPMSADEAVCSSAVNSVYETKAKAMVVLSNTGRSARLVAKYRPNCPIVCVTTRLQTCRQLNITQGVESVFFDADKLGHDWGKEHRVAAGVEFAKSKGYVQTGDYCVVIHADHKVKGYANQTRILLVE
Sequence of Pyruvate kinase PKM (Homo sapiens) (P14618 whole entry, looked up): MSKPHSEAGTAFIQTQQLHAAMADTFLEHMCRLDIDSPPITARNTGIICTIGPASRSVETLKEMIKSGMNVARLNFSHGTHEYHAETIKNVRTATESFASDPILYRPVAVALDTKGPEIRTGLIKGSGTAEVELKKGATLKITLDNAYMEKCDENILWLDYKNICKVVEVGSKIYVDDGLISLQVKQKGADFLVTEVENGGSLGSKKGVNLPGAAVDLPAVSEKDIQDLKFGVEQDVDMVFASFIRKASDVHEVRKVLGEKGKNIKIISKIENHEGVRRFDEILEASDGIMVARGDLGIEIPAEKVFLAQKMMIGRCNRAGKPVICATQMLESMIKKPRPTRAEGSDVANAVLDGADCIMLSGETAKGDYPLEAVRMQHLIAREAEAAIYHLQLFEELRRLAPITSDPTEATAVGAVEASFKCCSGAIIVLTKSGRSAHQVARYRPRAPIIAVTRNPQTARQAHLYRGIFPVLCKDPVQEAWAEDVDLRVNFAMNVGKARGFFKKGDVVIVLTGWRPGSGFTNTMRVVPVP
Sequence of Cytochrome P450 3A4 (Homo sapiens) (P08684 whole entry, looked up): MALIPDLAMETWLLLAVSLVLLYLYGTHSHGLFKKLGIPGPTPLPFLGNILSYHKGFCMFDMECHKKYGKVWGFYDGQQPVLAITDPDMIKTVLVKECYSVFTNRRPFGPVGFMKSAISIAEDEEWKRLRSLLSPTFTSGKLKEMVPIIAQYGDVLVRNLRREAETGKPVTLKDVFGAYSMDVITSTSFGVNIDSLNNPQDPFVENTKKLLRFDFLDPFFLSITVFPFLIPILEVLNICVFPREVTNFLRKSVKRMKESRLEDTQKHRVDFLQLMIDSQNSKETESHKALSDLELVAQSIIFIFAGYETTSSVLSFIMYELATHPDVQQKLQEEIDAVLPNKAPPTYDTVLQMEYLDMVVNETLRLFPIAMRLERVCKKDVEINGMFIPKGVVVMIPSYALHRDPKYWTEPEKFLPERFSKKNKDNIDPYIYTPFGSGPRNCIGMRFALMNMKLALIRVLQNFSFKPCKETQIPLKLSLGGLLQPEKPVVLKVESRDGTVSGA
Sequence of Cytochrome P450 2C9 (Homo sapiens) (P11712 whole entry, looked up): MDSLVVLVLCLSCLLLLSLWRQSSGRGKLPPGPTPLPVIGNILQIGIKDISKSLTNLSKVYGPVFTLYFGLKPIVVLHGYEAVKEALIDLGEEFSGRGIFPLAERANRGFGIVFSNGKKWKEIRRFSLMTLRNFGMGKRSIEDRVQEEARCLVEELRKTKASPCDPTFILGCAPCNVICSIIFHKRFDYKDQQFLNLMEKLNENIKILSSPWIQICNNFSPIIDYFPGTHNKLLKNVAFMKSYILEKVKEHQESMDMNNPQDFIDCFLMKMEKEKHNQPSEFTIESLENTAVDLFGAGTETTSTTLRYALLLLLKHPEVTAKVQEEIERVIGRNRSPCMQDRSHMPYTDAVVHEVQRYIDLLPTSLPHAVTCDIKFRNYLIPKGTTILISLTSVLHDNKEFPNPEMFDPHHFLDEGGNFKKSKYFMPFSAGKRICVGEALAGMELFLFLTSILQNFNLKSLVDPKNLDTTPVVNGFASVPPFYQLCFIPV

Regarding `CCCCCCCCCCCCCCCCCC(=O)NC[C@@H](COP(=O)([O-])OCC[N+](C)(C)C)OCC`, the activity change, negative = inhibition is -12.5% [at 38 µM] in assay [1] and 28.6% [at 38 µM] (active) in assay [2]. The Potency in assay [3] is above 46 µM; in assay [4], above 46 µM; in [10] it was 7.08 µM (active). In addition, the Potency result in [5], in [7], in assay [8], in assay [9] and in assay [11] was “inactive” each time. Further, the compound was classed as inactive in [6], in assay [12], in assay [13] and in assay [14].

On to `CC(C)(C)OC(=O)NCCC(=O)Oc1ccc2ccc(=O)oc2c1`, for which the activity change, negative = inhibition in assay [1] was 16.1%. Also, the activity, negative = inhibition in assay [15] is 12.7%. Moreover, the Potency in [3] was above 20.6 µM.

`COC(=O)CSc1nc2sc3c(c2c(=O)n1C1CCCCC1)CCN(C)C3`: in assay [1], the activity change, negative = inhibition was -11.2%. The activity, negative = inhibition in assay [15] is -5.31%. For the same compound, the Potency in assay [3] was above 20.6 µM.

In the case of `Clc1ccc2[nH]c3c(NCCN4CCOCC4)ncnc3c2c1`, the activity change, negative = inhibition in assay [1] was -14.6%. The activity, negative = inhibition in assay [15] was -0.484%. Further, the Potency in [3] was above 20.6 µM.

`CN(C)CCCO[C@H]1[C@H]([C@H](O)CO)O[C@H]2OC(C)(C)O[C@@H]21`: the activity change, negative = inhibition in assay [1] was 6.88% [at 38 µM]; in assay [2], 5.42% [at 38 µM]. Moreover, the Potency in assay [3] and in assay [4] was above 46 µM each time. Further, the Potency entry in [16], in assay [5], in assay [10] and in assay [11] was “inactive” each time. Moreover, the result in assay [6], in [12], in assay [13] and in [14] was inactive.

In the case of `CCC(C)Nc1nc(-c2cccc(OC)c2O)nc2ccccc12` (centres undefined), the activity change, negative = inhibition in assay [1] was -28.3%. Also, the activity, negative = inhibition in assay [15] is -18.2%. In addition, in [3], the Potency is above 20.6 µM.

As to `Cc1ccc(CNC(=O)c2cc3c(=O)n4ccccc4nc3n(CC3CCCO3)c2=N)cc1` (centres undefined), the activity change, negative = inhibition in assay [1] was 20.6%; in assay [2] it was 21.8%. The Potency in assay [3] was above 20.6 µM.

`Cc1cc(=O)oc2c(CN3CCCCC3)c(O)c(Cl)cc12`: the activity change, negative = inhibition was 22.5% in assay [1] and 23.5% in assay [2]. In [3], the Potency is above 20.6 µM.

Take `CC[C@H](C)[C@@H]1O[C@]2(CC[C@@H]1C)C[C@H]1C[C@H](CC=C(C)[C@@H](O[C@@H]3C[C@H](OC)[C@H](O[C@@H]4C[C@H](OC)[C@H](O)[C@H](C)O4)[C@H](C)O3)[C@@H](C)C=CC=C3CO[C@@H]4[C@@H](O)C(C)=C[C@@H](C(=O)O1)[C@]34O)O2`: the results for the activity change, negative = inhibition in assay [1] and in assay [2] were -26.8% and -35.3%, respectively. Moreover, the Potency in assay [3] and in [4] was above 20.6 µM throughout. Also, the Potency result in assay [5] is “inactive”.
